Values joined by “and” are separate entries in the source; they are usually repeats but may differ in a detail not shown here. Equal entries are not always repeated. Records with an inconclusive call do not appear. Values without a mark were called inactive. Active and inactive are the calls of the source. The call rests on the fitted dose curve; in most records, active means well fitted curve in the direction sought with a large enough effect; inconclusive means small, poorly fitted or top-dose-only effect, or another doubt; inactive means no such curve, though single readings can be large; an effect the other way counts as inactive or inconclusive.

The values that follow come from PubChem BioAssay (NCATS).

A short description of assay [1]: Quantitative highthroughput screen to assess conditional lethalithy of NOMO1 cells grown in RPMI1640 with untreated serum (RPMI+s) (AID 1963876). Further: nearly all actives have a fitted effect of over 35% in size.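 On viability: 100% = DMSO wells and 0% = empty wells without cells.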 In outline: (§1)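 Each medium arm—HPLM with 10% dialyzed FBS, or RPMI1640 with 5 mM glucose and 10% untreated or dialyzed FBS—was screened against an 11-point, 3-fold compound titration for 48 h at 37 °C, with CellTiter-Glo luminescence as endpoint.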

The nature of assay [2]: Quantitative highthroughput screen to assess conditional lethalithy of P12 Ichikawa cells grown in Human Plasma-Like Medium with dialyzed fetal bovine serum (HPLM+ds) (AID 1963879). Further: nearly all actives have a fitted effect of over 35% in size. On viability: series mostly up to about 46 µM. The conditions noted are these: Potency: viability. In outline:
as §1

Assay [3] can be described thus: Cellular viability qHTS for adrenocortical cancer (ACC) cell line SW-13 (AID 1963989). Further: nearly all actives have a fitted effect of over 65% in size.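 On activity (max response): cells grown in serum-free medium with ITS supplement; on the % scale 0 is the no-effect control and ±100 the full control effect.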 The conditions noted are these: SW-13 ACC cells viability, CellTiter-Glo, 48 h; activity (max response): hits give low values. In a few lines:
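SW-13 cells in ITS-supplemented serum-free DMEM were plated overnight, then exposed for 48 h at 37C to compound titrations (up to 46 uM final). Viability was read by CellTiter-Glo luminescence; four-parameter logistic fits gave IC50 and efficacy.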

Assay [4] in a line: Cellular viability qHTS for adrenocortical cancer (ACC) cell line NCI-H295R (AID 1963990). Further: nearly all actives have a fitted effect of over 60% in size. In a few lines:
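Luminescent ATP read-out (CellTiter-Glo, 20 min RT) after 48 h drug exposure of NCI-H295R cells; a titration up to 46 uM final. Data normalized to doxorubicin (100% inhibition) and DMSO (0%); 4-parameter fit gives IC50, max response.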

Assay [5] can be described thus: Quantitative highthroughput screen to assess conditional lethalithy of P12 Ichikawa cells grown in RPMI1640 with dialyzed fetal bovine serum (RPMI+ds) (AID 1963880). Further: nearly all actives have a fitted effect of over 35% in size.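 On viability: 100% = DMSO wells and 0% = empty wells on each plate.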 The conditions noted are these: Potency: P12-Ichikawa viability. In outline: as §1
Assay [6] can be described thus: Quantitative highthroughput screen to assess conditional lethalithy of P12 Ichikawa cells grown in RPMI1640 with untreated serum (RPMI+s) (AID 1963881). Further: nearly all actives have a fitted effect of over 35% in size.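 On viability: series mostly up to about 46 µM; 100% = DMSO wells and 0% = empty wells without cells.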 The conditions noted are these: Potency: viability. In a few lines: as §1
Assay [7] in a line: Quantitative highthroughput screen to assess conditional lethalithy of SEM cells grown in Human Plasma-Like Medium with dialyzed fetal bovine serum (HPLM+ds) (AID 1963882). Further: nearly all actives have a fitted effect of over 35% in size. On viability: series mostly up to about 46 µM. In a few lines:
as §1

A short description of assay [8]: Quantitative highthroughput screen to assess conditional lethalithy of SEM cells grown in RPMI1640 with unreated serum (RPMI+s) (AID 1963883). Further: nearly all actives have a fitted effect of over 35% in size.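 On viability: 100% = DMSO wells and 0% = empty wells without cells.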 In a few lines:
as §1

Assay [9] in a line: Quantitative highthroughput screen to assess conditional lethalithy of SEM cells grown in RPMI1640 with dialyzed fetal bovine serum (RPMI+ds) (AID 1963884). Further: nearly all actives have a fitted effect of over 35% in size.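 On viability: series mostly up to about 46 µM; 100% = DMSO control wells and 0% = empty wells without cells.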 In outline: as §1
Assay [10] can be described thus: Quantitative highthroughput screen to assess conditional lethalithy of NOMO1 cells grown in Human Plasma-Like Medium with dialyzed fetal bovine serum (HPLM+ds) (AID 1963878). Further: nearly all actives have a fitted effect of over 35% in size. In outline: as §1
Potency means the concentration at half of the fitted maximal effect.

Turning to `Nc1ccc(-c2ccc3ncc4ccc(=O)n(-c5cccc(C(F)(F)F)c5)c4c3c2)cn1`, the Potency in assay [1] is 83.3 nM (active); in assay [2], 148 nM (active); in [3], 708 nM (active); in assay [4], 126 nM (active).
With `OCCN1C[C@H](O)[C@@H](O)[C@H](O)[C@@H]1CO`, the Potency in assay [1] is 105 nM (active); in assay [2], 2640 nM (active); in [5], 2960 nM (active); in assay [6], 2640 nM (active). For the same compound, the Potency entry in assay [7], in assay [8] and in assay [9] was “inactive” in each case.
Turning to `CC[C@@H]1C(=O)N(C)c2cnc(Nc3ccc(C(=O)NC4CCN(C)CC4)cc3OC)nc2N1C1CCCC1`, the Potency in assay [1] was 66.2 nM (active); in assay [2], 26.4 nM (active); in assay [5], 33.2 nM (active); in assay [6], 33.2 nM (active); in assay [7], 37.2 nM (active); in assay [8], 46.9 nM (active). Further, the Potency is 46.9 nM (active) in [9] and 35.5 nM (active) in assay [3].
In the case of `CN(C)CCCNC(=O)c1ccc(-c2cc(O)c3ncccc3c2)cc1`, the Potency result in assay [1], in assay [2] and in [5] was “inactive” throughout. Moreover, the Potency in assay [4] is 12600 nM (active).
`CCC(=C(c1ccccc1)c1ccc(OCCN(C)C)cc1)c1ccccc1`: the Potency result in assay [1], in assay [2] and in assay [6] was “inactive” in each case. Besides, in assay [7], the Potency is 23500 nM (active).
Consider `N#CC(=C(N)Sc1ccccc1N)C(C#N)=C(N)Sc1ccccc1N`, for which the Potency entry in assay [1], in [2], in assay [5] and in assay [6] was “inactive” throughout.
For the compound `CC(=O)Oc1cc2c(s1)CCN(C(C(=O)C1CC1)c1ccccc1F)C2` (stereo unspecified), the values for the Potency in assay [1], in [10] and in [7] were 14800 nM (active), 4690 nM (active) and 18700 nM (active), respectively. Moreover, the activity (max response) in assay [3] was -22.6% and -6.86%. Also, the Potency result in assay [4] was “inactive”.
`CCc1cc(C(C)=NOCc2ccc(C3CCCCC3)c(C(F)(F)F)c2)ccc1CN1CC(C(=O)O)C1`: the Potency in assay [1] is 8330 nM (active); in [2], 8330 nM (active); in [5] it was 7430 nM (active); in assay [6], 9350 nM (active); in assay [7], 7430 nM (active).
